Laboratory results published in PubChem BioAssay (NCATS).
Records with an inconclusive call do not appear. Activity calls are given as the source filed them. The call rests on the fitted dose curve; in most records, active means well fitted cell-killing curve with a large enough effect; inconclusive means small, poorly fitted or top-dose-only effect, or effect the other way; inactive means flat fitted curve, though single readings scatter.

Legend:
Experiment in all cases: Primary qHTS to identify gynecologic anti-cancer compounds using libraries of approved drugs and bioactive compounds (AID 1345084); further: nearly all actives have a fitted effect of over 55% in size
[1] = tested on: C33A; settings: Gynecologic cancer cell panel viability, ATPlite luminescence, 48 h; series mostly up to 57.5 µM
Procedure, shortened: (§1)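 Cells, 1,000 per well, were allowed to settle for 16 h at 37 C before compound addition. Five concentrations were tested for 48 h, and viability was read by ATPlite luminescence after 15 min at room temperature.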

[2] = tested on: CAOV3; settings: Gynecologic cancer cell panel viability, ATPlite luminescence, 48 h; series mostly up to 57.5 µM
Procedure, shortened: as §1

[3] = tested on: CASKI; settings: Gynecologic cancer cell panel viability, ATPlite luminescence, 48 h; series mostly up to 57.5 µM
Procedure, shortened: as §1

[4] = tested on: Es-2; settings: Gynecologic cancer cell panel viability, ATPlite luminescence, 48 h; series mostly up to 57.5 µM
Procedure, shortened: as §1

[5] = tested on: HeLa; settings: Gynecologic cancer cell panel viability, ATPlite luminescence, 48 h; series mostly up to 57.5 µM
Procedure, shortened: as §1

[6] = tested on: Hek293T; settings: Gynecologic cancer cell panel viability, ATPlite luminescence, 48 h, control line for the selectivity index; series mostly up to 57.5 µM
Procedure, shortened: as §1

[7] = tested on: JEG-3; settings: Gynecologic cancer cell panel viability, ATPlite luminescence, 48 h; series mostly up to 57.5 µM
Procedure, shortened: as §1

[8] = tested on: OV90; settings: Gynecologic cancer cell panel viability, ATPlite luminescence, 48 h; series mostly up to 57.5 µM
Procedure, shortened: as §1

[9] = tested on: PA-1; settings: Gynecologic cancer cell panel viability, ATPlite luminescence, 48 h; series mostly up to 57.5 µM
Procedure, shortened: as §1

[10] = tested on: SKOV3; settings: Gynecologic cancer cell panel viability, ATPlite luminescence, 48 h; series mostly up to 57.5 µM
Procedure, shortened: as §1

[11] = tested on: Tov-21-G; settings: Gynecologic cancer cell panel viability, ATPlite luminescence, 48 h; series mostly up to 57.5 µM
Procedure, shortened: as §1

[12] = tested on: Tov112D; settings: Gynecologic cancer cell panel viability, ATPlite luminescence, 48 h; series mostly up to 57.5 µM
Procedure, shortened: as §1
On the % scale 0 is the no-effect control and ±100 the full control effect.

CC1=C(C(=O)O)/C(=C\CO[C@@H]2O[C@H](CO)[C@@H](O)[C@H](O)[C@H]2O)C(OC(=O)/C=C/c2ccc(O)cc2)C1 (some centres not stated)
inactive: Potency [1] | Potency [2] | Potency [3] | Potency [4] | Potency [5] | Potency [6] | Potency [7] | Potency [8] | Potency [9] | Potency [10] | Potency [11] | Potency [12]

CC(C)(C)NC(=O)[C@@H](c1cccnc1)N(C(=O)c1ccco1)c1ccc(C(C)(C)C)cc1
inactive: Potency [1] | Potency [2] | Potency [3] | Potency [4] | Potency [5] | Potency [6] | Potency [7] | Potency [8] | Potency [9] | Potency [10] | Potency [11] | Potency [12]

NC1CCCCN(c2c(F)cc3c(=O)c(C(=O)O)cn(C4CC4)c3c2Cl)C1 (configuration not stated)
inactive: Potency [1] | Potency [2] | Potency [3] | Potency [4] | Potency [5] | Potency [6] | Potency [7] | Potency [8] | Potency [9] | Potency [10] | Potency [11] | Potency [12]

CC1(C)CC2=C3C=CC4C5(C)CCC(O)C(C)(C)C5CCC4(C)C3(C)CCC2(C)C(O)C1 (configuration not stated)
inactive: Potency [1] | Potency [2] | Potency [3] | Potency [4] | Potency [5] | Potency [6] | Potency [7] | Potency [8] | Potency [9] | Potency [10] | Potency [11] | Potency [12]

CC1(C)CC[C@]2(CO[C@@H]3O[C@H](CO)[C@@H](O)[C@H](O)[C@H]3O)[C@@H](O)C[C@]3(C)C(=CCC4[C@@]5(C)CC[C@H](O[C@@H]6O[C@H](CO[C@@H]7O[C@H](CO[C@@H]8OC[C@@H](O)[C@H](O)[C@H]8O)[C@@H](O)[C@H](O)[C@H]7O)[C@@H](O)[C@H](O)[C@H]6O)C(C)(C)C5CC[C@]43C)[C@@H]2C1 (some centres not stated)
inactive: activity change, negative = cytotoxicity [1] 4.63% [at 11.6 µM] | activity change, negative = cytotoxicity [2] 5.01% [at 11.6 µM] | activity change, negative = cytotoxicity [3] -3.94% [at 11.6 µM] | activity change, negative = cytotoxicity [4] 4.96% [at 11.6 µM] | activity change, negative = cytotoxicity [5] -7.27% [at 11.6 µM] | activity change, negative = cytotoxicity [6] 1.89% [at 11.6 µM] | activity change, negative = cytotoxicity [7] 1.67% [at 11.6 µM] | activity change, negative = cytotoxicity [8] -3.63% [at 11.6 µM] | activity change, negative = cytotoxicity [9] -8.81% [at 11.6 µM] | activity change, negative = cytotoxicity [10] -1.91% [at 11.6 µM] | activity change, negative = cytotoxicity [11] 4.01% [at 11.6 µM] | activity change, negative = cytotoxicity [12] -1.63% [at 11.6 µM]

COc1ccc(Cl)c(Nc2nc3ccccc3nc2NS(=O)(=O)c2cccc(NC(=O)C(C)(C)N)c2)c1
inactive: Potency [1] | Potency [2] | Potency [3] | Potency [4] | Potency [5] | Potency [6] | Potency [7] | Potency [8] | Potency [9] | Potency [10] | Potency [11] | Potency [12]

C[C@H](C(=O)NC1CCCC1)N(C(=O)Cn1nnc(-c2ccc3c(c2)OCO3)n1)C1CCCCC1
inactive: Potency [1] | Potency [2] | Potency [3] | Potency [4] | Potency [5] | Potency [6] | Potency [7] | Potency [8] | Potency [9] | Potency [10] | Potency [11] | Potency [12]

OC[C@H]1O[C@@H](Oc2cc(O)c3c(c2)O[C@@H](c2ccc(O)cc2)[C@H](O)C3)[C@H](O)[C@@H](O)[C@@H]1O
inactive: Potency [1] | Potency [2] | Potency [3] | Potency [4] | Potency [5] | Potency [6] | Potency [7] | Potency [8] | Potency [9] | Potency [10] | Potency [11] | Potency [12]

C[C@H](N)C(=O)N[C@@H](Cc1ccc(O)cc1)C(=O)N1CCC[C@H]1C(=O)NCC(=O)N[C@@H](CCCCN)C(=O)N[C@@H](Cc1ccccc1)C(N)=O
inactive: activity change, negative = cytotoxicity [1] 10.6% [at 11.6 µM] | activity change, negative = cytotoxicity [2] 7.8% [at 11.6 µM] | activity change, negative = cytotoxicity [3] 6.63% [at 11.6 µM] | activity change, negative = cytotoxicity [4] 2.05% [at 11.6 µM] | activity change, negative = cytotoxicity [5] 3.06% [at 11.6 µM] | activity change, negative = cytotoxicity [6] 13% [at 11.6 µM] | activity change, negative = cytotoxicity [7] 1.3% [at 11.6 µM] | activity change, negative = cytotoxicity [8] 1.27% [at 11.6 µM] | activity change, negative = cytotoxicity [9] 3.5% [at 11.6 µM] | activity change, negative = cytotoxicity [10] 32.3% [at 11.6 µM] | activity change, negative = cytotoxicity [11] 1.95% [at 11.6 µM] | activity change, negative = cytotoxicity [12] 5.22% [at 11.6 µM]

CCC[C@@H]1O[C@@H]2C[C@H]3[C@@H]4CCC5=CC(=O)C=C[C@]5(C)[C@H]4[C@@H](O)C[C@]3(C)[C@]2(C(=O)CO)O1
inactive: Potency [1] | Potency [2] | Potency [3] | Potency [4] | Potency [5] | Potency [6] | Potency [7] | Potency [8] | Potency [9] | Potency [10] | Potency [11] | Potency [12]

CC1CCC2(CO)C(C(=O)O)=CCCC2C1(C)CCc1ccoc1 (configuration not stated)
inactive: Potency [1] | Potency [2] | Potency [3] | Potency [4] | Potency [5] | Potency [6] | Potency [7] | Potency [8] | Potency [9] | Potency [10] | Potency [11] | Potency [12]
